Drawing on PubChem BioAssay (NCI), this text covers growth for 8 compounds.

About 83,000 compounds went through this panel and 20% of them were active in at least one assay; those are over-represented in the sample as a whole.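 How to read the values: 0–100, growth inhibition (40 = 60% inhibited); 0, no net growth; -100 to 0, cell death (-40 = 40% of starting cells died; -100 = all dead).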 Unmarked numbers belong to inactive results. The source made the active and inactive calls. The calls were made as follows: active = growth percent below 10; inactive = the rest. Where a SMILES comes first, the peptide text is derived from it. Bridges are numbered along the chain shown (N, C = ends). [ ]: non-standard residue; d: D form. The star is where a group is joined. ξ: configuration not given here. ξNMePhe(4-NMe2) = CNC(Cc1ccc(N(C)C)cc1)C(=O)O; Picolinoyl(3-OH) = O=C(c1ncccc1O)*; ξPip(4-oxo) = O=C1CCNC(C(=O)O)C1; Phg = N[CH](C(=O)O)c1ccccc1; Abu = CC[CH](N)C(=O)O

What all share (experiment): NCI-60 one-dose screen, 48 h (100 = growth as untreated, 0 = no growth, -100 = all killed)
One assay deals with HCT-15 colon. Particulars: 10 µM.
Another assay deals with HT29 colon. Particulars: 10 µM.
In the next assay the test system is SNB-75 CNS. Particulars: 10 µM.
The test system of a further assay is SNB-19 CNS. Particulars: 10 µM.
The next assay deals with U251 CNS. The note with it: 10 µM.
In the next assay the test system is PC-3 prostate. Particulars: 10 µM.
A further assay relates to SK-MEL-5 melanoma. Particulars: 10 µM.
The next assay deals with UACC-62 melanoma. Particulars: 10 µM unless noted.
The subject of the next assay is LOX IMVI melanoma. The note with it: 10 µM.
The test system of another assay is SK-MEL-2 melanoma. Particulars: 10 µM.
A further assay has as its system EKVX NSCLC. The note with it: 10 µM.
For the next assay, the system named is SN12C renal. The note with it: 10 µM.
Another assay has as its system UO-31 renal. The note with it: 10 µM.
The next assay deals with TK-10 renal. The note with it: 10 µM unless noted.
A further assay deals with ACHN renal. Particulars: 10 µM.
A further assay concerns CAKI-1 renal. Particulars: 10 µM.
In a further assay the test system is A498 renal. Particulars: 10 µM.
The next assay deals with CCRF-CEM leukemia. The note with it: 10 µM.
A further assay concerns MOLT-4 leukemia. The note with it: 10 µM.
Another assay deals with SK-MEL-28 melanoma. The note with it: 10 µM.

Consider `CSC[C@H](NC(=O)COc1cccc2cnccc12)C(=O)NC(Cc1ccccc1)C(O)C(=O)N1CSC[C@H]1C(=O)NC(C)(C)C` (some centres undefined), for which the growth is 96.3% in the assay with HCT-15 colon; 108% in the assay with HT29 colon; -20.5% (active) with SNB-75 CNS; 103% in the assay with SNB-19 CNS; 102% in the assay on U251 CNS; 96.3% with PC-3 prostate. In addition, the growth in the assay on SK-MEL-5 melanoma is 102%; in the assay with UACC-62 melanoma, 98.3%; in the assay with LOX IMVI melanoma it was 102%; in the assay on SK-MEL-2 melanoma, 113%; with EKVX NSCLC, 103%; in the assay on SN12C renal it was 102%. In addition, the growth was 94.4% in the assay on UO-31 renal; 139% in the assay on TK-10 renal; 109% with ACHN renal; 95.5% in the assay with CAKI-1 renal; 95.6% in the assay on A498 renal; 111% with CCRF-CEM leukemia. For the same compound, the growth with MOLT-4 leukemia was 101%.

Take `O=c1[nH]nc(SC2CCCCC2)c(=O)[nH]1`: the growth is 106% in the assay with HCT-15 colon; 97.1% in the assay on HT29 colon; 82.3% with SNB-75 CNS; 103% with SNB-19 CNS; 103% with U251 CNS; 90.6% in the assay with PC-3 prostate. In addition, the growth is 112% in the assay on SK-MEL-5 melanoma; 113% with UACC-62 melanoma; 92.8% in the assay on LOX IMVI melanoma; 94.8% in the assay on SK-MEL-28 melanoma; 99.5% with EKVX NSCLC; 102% in the assay with SN12C renal. Also, the growth is 77.9% in the assay with UO-31 renal; 95.3% in the assay with TK-10 renal; 113% with ACHN renal; 95% in the assay with CAKI-1 renal; 93.7% in the assay on A498 renal; 106% in the assay with CCRF-CEM leukemia. In the assay with MOLT-4 leukemia, the growth is 89%.

Take `CCC1NC(=O)C(NC(=O)c2ncccc2O)C(C)OC(=O)C(c2ccccc2)NC(=O)C2CC(=O)CCN2C(=O)C(Cc2ccc(N(C)C)cc2)N(C)C(=O)C2CCCN2C1=O` (centres undefined) (tested in a mixture with another compound) ({Picolinoyl(3-OH)}-T[Abu]P[ξNMePhe(4-NMe2)][ξPip(4-oxo)][Phg]; ester 1-C; configuration not given here): the growth in the assay on HCT-15 colon was 79.3%; in the assay on HT29 colon, 43.6%; with SNB-75 CNS, 45.4%; in the assay on SNB-19 CNS, 78.4%; in the assay on U251 CNS, 64.9%; in the assay with PC-3 prostate, 55.5%. The growth was -21.7% (active) in the assay with SK-MEL-5 melanoma; 50.9% in the assay with UACC-62 melanoma; 49.2% in the assay with LOX IMVI melanoma; 95.9% in the assay on SK-MEL-2 melanoma; 41% in the assay with EKVX NSCLC; 75% with SN12C renal. The growth in the assay with UO-31 renal is 90.8%; with TK-10 renal, 91%; in the assay with ACHN renal it was 47.5%; with CAKI-1 renal, 50.8%; in the assay on CCRF-CEM leukemia it was 32%; in the assay on MOLT-4 leukemia, 42.2%.

Regarding `CC1=CC(C)(C)NC(=S)N1c1ccc(S(=O)(=O)O)c2cccc(S(=O)(=O)O)c12`, the growth is 105% with HCT-15 colon; 133% in the assay with HT29 colon; 90.5% in the assay with SNB-75 CNS; 109% in the assay on SNB-19 CNS; 113% in the assay with U251 CNS; 92.5% in the assay with PC-3 prostate. For the same compound, the growth is 101% in the assay with SK-MEL-5 melanoma; 97.5% in the assay on UACC-62 melanoma; 107% in the assay with LOX IMVI melanoma; 112% with SK-MEL-28 melanoma; 115% in the assay on EKVX NSCLC; 103% in the assay on SN12C renal. Also, the growth is 72.6% with UO-31 renal; 106% in the assay on TK-10 renal; 99.5% in the assay with ACHN renal; 115% in the assay with CAKI-1 renal; 97.6% in the assay on A498 renal; 94.1% in the assay with CCRF-CEM leukemia. The growth with MOLT-4 leukemia is 114%.

As to `O=C(O)CCC(=O)OC(C1CO1)C(OC(=O)CCC(=O)O)C1CO1` (centres undefined), the growth with HCT-15 colon was 97.9%; in the assay on HT29 colon, 100%; with SNB-75 CNS it was 94.7%; in the assay on SNB-19 CNS, 111%; in the assay with U251 CNS it was 95.7%; in the assay on PC-3 prostate it was 96.3%. Moreover, the growth is 98.8% in the assay on SK-MEL-5 melanoma; 111% in the assay on UACC-62 melanoma; 97.1% in the assay with LOX IMVI melanoma; 110% in the assay with SK-MEL-28 melanoma; 109% with SN12C renal; 85.3% in the assay with UO-31 renal. Besides, the growth with TK-10 renal is 93.2%; in the assay with ACHN renal, 101%; in the assay on CAKI-1 renal, 106%; in the assay with A498 renal it was 80.5%; with CCRF-CEM leukemia, 101%; with MOLT-4 leukemia it was 99.8%.

Turning to `CC(C)C(C#N)(C(C)C)C(C)C`, the growth in the assay on HCT-15 colon is 104%; with HT29 colon, 105%; in the assay with SNB-75 CNS, 98.6%; in the assay with SNB-19 CNS, 108%; in the assay on U251 CNS it was 102%; in the assay on PC-3 prostate, 92.7%. For the same compound, the growth in the assay with SK-MEL-5 melanoma was 101%; with UACC-62 melanoma it was 102%; in the assay on SK-MEL-28 melanoma it was 109%; in the assay on SK-MEL-2 melanoma, 98%; with EKVX NSCLC, 96.7%; in the assay on SN12C renal it was 99.9%. Also, the growth is 81.5% in the assay with UO-31 renal; 96% in the assay with TK-10 renal; 108% in the assay with ACHN renal; 95.6% with CAKI-1 renal; 98.3% in the assay on A498 renal; 102% with CCRF-CEM leukemia. In addition, the growth with MOLT-4 leukemia was 104%.

Regarding `COc1cc2nc3cc([N+](=O)[O-])ccc3c(Cl)c2cc1OC`, the growth with HCT-15 colon is 94.6%; with HT29 colon it was 105%; in the assay with SNB-75 CNS, 104%; in the assay with SNB-19 CNS, 106%; with U251 CNS, 89.1%; in the assay on PC-3 prostate it was 90.9%. Moreover, the growth with SK-MEL-5 melanoma was 99.1%; in the assay with UACC-62 melanoma, 74.8%; with LOX IMVI melanoma it was 105%; in the assay with SK-MEL-28 melanoma, 108%; in the assay with EKVX NSCLC, 83.3%; with SN12C renal, 97.7%. Also, the growth is 84.1% with UO-31 renal; 95.2% with TK-10 renal; 91.9% in the assay with ACHN renal; 101% with CAKI-1 renal; 7.26% (active) in the assay with A498 renal; 107% in the assay on MOLT-4 leukemia.

Turning to `COC(=O)/C=C1\Sc2cc(F)ccc2NC1=O`, the growth with HCT-15 colon is 106%; with HT29 colon, 97.8%; with SNB-75 CNS it was 86.6%; in the assay with SNB-19 CNS it was 95%; in the assay on U251 CNS it was 93.2%; in the assay on PC-3 prostate, 92.2%. Also, the growth in the assay on SK-MEL-5 melanoma was 104%; with UACC-62 melanoma, 88.8%; with LOX IMVI melanoma, 93.4%; in the assay on SK-MEL-28 melanoma it was 129%; with EKVX NSCLC it was 88.2%; in the assay with SN12C renal it was 116%. Further, the growth with UO-31 renal is 101%; in the assay on TK-10 renal, 139%; with ACHN renal it was 111%; with CAKI-1 renal, 60.9%; with A498 renal, 126%; with CCRF-CEM leukemia, 87.9%. Besides, the growth in the assay on MOLT-4 leukemia was 92.3%.
